Records with an inconclusive call do not appear. Unmarked numbers belong to inactive results. The source made the active and inactive calls. Calls come from the whole dose curve; as a rule, active = well fitted inhibition curve with a large enough effect; inconclusive = small, poorly fitted or top-dose-only effect; inactive = no such curve, though single readings can be large or run the other way.

A short description of the assay: Orthogonal mCherry assay for qRT-PCR qHTS of selected Zika virus inhibitors. As to conditions: Vero cells, ZIKV-mCherry infection imaging, 48-72 h; series mostly up to 32.6 µM; activity change, negative = inhibition: at the top concentration. The source says: Description: Assay Submitters (PI): Avindra Nath, Ph.D., National Institute of Neurological Disorders and Stroke (NINDS), Bethesda, MD Radhakrishnan Padmanabhan, Ph.D., Georgetown University (GU), Washington D.C. Zika Virus causes congenital defects, including microcephaly and is associated with Guillain-Barre syndrome, eningoencephalitis and myelitis in infected adult. […] Using a target-based approach, we hope to establish a screening paradigm to uncover novel, cell-active NS2B-NS3 protease (Zika Virus) specific inhibitors from NCATS' collection of small molecules using qHTS. […] Four assay panel was created to identify potential Zika Virus inhibitors. Namely, (1) GU unlinked NS2B-NS3 AMC tagged protease qHTS, (2) GU unlinked NS2B-NS3 Rhodamine tagged protease qHTS, (3) NINDS linked NS2B-NS3 AMC tagged protease qHTS, (4) NINDS linked NS2B-NS3 Rhodamine tagged protease qHTS. Inhibitors of the Zika virus primary screens are confirmed using qRT-PCR secondary assays, mCherry orthogonal assay, and Vero cells viability counterscreen. Early Translation Branch (ETB) National Center for Advancing Translational Sciences (NCATS), Rockville, MD National Institute of Health (NIH), Bethesda, Maryland
384 well ZIKV-mCherry Assay: We have developed a new orthogonal imaging assay in 384-well plate format, which uses recombinant virus ZIKV-mCherry in Vero cells. Briefly, 30 microL of Vero cells derived from a green monkey cell line, were dispensed by Multidrop Dispenser into a clear solid bottom black 384 well plate (ultracarrier, Perkin Elmer LifeSciences) at a concentration of 5,000 cells per well. […] The TIFFs were quantitated using the canned Multi Target Analysis protocol (GE Investigator Workstation software v3.7.2). […] A recombinant Zika viral infection was monitored in the Cy5 channel (cells) using a 2 microm collar dilation from the nuclear bitmap. mCherry objects with an average nuclear RFU intensity above 450 (3 stdev above mean negative control wells) were considered "mcherry positive" and data was analyzed by percent infection rate.
(In general: In qPCR the cycle at which signal appears reflects the starting amount.)
With `O=C1OC(c2ccc(O)c(S(=O)(=O)O)c2)(c2ccc(O)c(S(=O)(=O)O)c2)c2c(Br)c(Br)c(Br)c(Br)c21`, the “activity change, negative = inhibition” value is -37.8%.

With `CC(=O)c1c(O)c(C)c(O)c(Cc2c(O)c3c(c(C(=O)/C=C/c4ccccc4)c2O)OC(C)(C)C=C3)c1O`, the Potency is 11.2 µM (active).

Take `CC(C)=CCC[C@]1(C)C=Cc2c(O)c3c(c(CC=C(C)C)c2O1)O[C@]12C(=C[C@@H]4CC1C(C)(C)O[C@@]2(C/C=C(/C)C(=O)O)C4=O)C3=O`: the Potency is 3.55 µM (active).

The values above are taken from PubChem BioAssay AID1347171 (National Center for Advancing Translational Sciences (NCATS), 2019).
